The text below walks through data of the supplement of paper PMC9844399.

Where “and” joins values, the source holds several entries; their conditions need not be identical. Equal values may be shown once. Where a name gives a salt, the structure may show the parent alone.
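Wherever MALAT1 nuclear FISH intensity, robust Z-score vs DMSO is given: High-content confocal imaging of branched-DNA amplified FISH in 384-well plates, Hoechst-defined nuclei, score is well value minus plate DMSO median over DMSO robust SD, four wells per compound.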
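Wherever nuclear count per well, robust Z-score vs DMSO is given: Hoechst-stained nuclei counted by automated confocal imaging of four fields per well in 384-well plates, with the robust Z-score based on the per-plate DMSO median and robust SD.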

One assay has as its system HeLa. As to the kind of experiment: nuclear count per well, robust Z-score vs DMSO; higher = more cells (less toxicity). The settings on record: 10 µM; 6 h.
With `O=P1(NCCCl)OCCCN1CCCl` (centres undefined) [Ifosfamide], the “nuclear count per well” value is 0.343.

With `CC[C@@H]1/C=C/C=C/C[C@H](C)[C@H](O)[C@](C)(O)C(=O)[C@H](C)[C@@H](O)[C@H](C)C(=O)[C@H](C)[C@@H](O)[C@H](C)/C=C/C(=O)O[C@H]2[C@@H](C)[C@@H](CC1)O[C@@]1(CC[C@@H](C)[C@@H](C[C@H](C)O)O1)[C@@H]2C` [Oligomycin A], the “nuclear count per well” value stood at 0.149. The same measure, in the same setting: under `Nc1ccncc1` [Dalfampridine (4-Aminopyridine)] stands 0.419; under `CC(C)n1cc2c3c(cccc31)C1C[C@@H](C(=O)N[C@H]3CCC[C@H]3O)CN(C)[C@@H]1C2` (some centres undefined), 0.107; under `Cc1cc2c(C(C)C)c(O)c(O)c(C=O)c2c(O)c1-c1c(C)cc2c(C(C)C)c(O)c(O)c(C=O)c2c1O` [Gossypol from cotton seeds], -0.581. On the same count and under the same terms, under `CCCCC/C=C\CC1OC1CCCCCCCC(=O)O` (centres undefined) [Leukotoxin A (9,10-EODE)] stands -0.0952. Same read-out and setting: under `C[C@H](N)C(=O)N[C@@H](C)C(=O)N[C@@H](Cc1ccccc1)C(=O)CCl` stands -0.353; under `O[C@H]1[C@H]2[C@H](O)CCCN2C[C@H]1O` [swainsonine], 1.06. Regarding `N#CC(C#N)=Cc1ccc(O)cc1` [Tyrphostin-8], the “nuclear count per well” value was 1.34. Same read-out and setting: under `CCCCCCCCCCCCCCCCOCC(COP(=O)([O-])OCC[N+](C)(C)C)OC(C)=O` (stereo not drawn) [Enantio-PAF C16] stands -0.712; under `N#Cc1nn(-c2c(Cl)cc(C(F)(F)F)cc2Cl)c(N)c1[S+]([O-])C(F)(F)F` (centres undefined) [Fipronil], -0.0952. On to `CNc1ccc2oc(C[C@H]3O[C@@]4(CC[C@H]3C)O[C@H]([C@H](C)C(=O)c3ccc[nH]3)[C@H](C)C[C@H]4C)nc2c1C(=O)O`, for which the “nuclear count per well” value was -0.692 and -0.622. In the case of `CC1=C[C@H]2O[C@@H]3[C@H](O)C[C@](C)([C@@]2(CO)[C@H](O)C1=O)[C@]31CO1` [Deoxynivalenol], the “nuclear count per well” value is -4.53.

Consider `CC(C)NCC(O)c1ccc(N)c(C#N)c1` (centres undefined) [Cimaterol], for which the “nuclear count per well” value was -0.278.

Consider `COC1=CC(=O)O[C@@H](/C=C/c2ccccc2)C1`, for which the “nuclear count per well” value is -0.213.

`CCCCCC1OC1C/C=C\CCCCCCCC(=O)O` (centres undefined) [Leukotoxin B (12,13-EODE)]: the “nuclear count per well” value is -0.408. The same measure, in the same setting: under `CN(C)C(=O)Oc1cc(OC(=O)N(C)C)cc(C(O)CNC(C)(C)C)c1` (centres undefined) [Bambuterol hydrochloride] stands -0.623; under `COc1ccc(C(CN(C)C)C2(O)CCCCC2)cc1` (racemic) [D,L-Venlafaxine HCl], -0.612; under `Oc1ccccc1-c1ccccc1` [2-Phenylphenol], 0.198. Consider `COc1cc2c(c3oc(=O)c4c(c13)CCC4=O)[C@@H]1C=CO[C@@H]1O2` [Aflatoxin B1], for which the “nuclear count per well” value stood at 0.658. On the same count and under the same terms, the value for `C=C1C/C(=C/C)C(=O)O[C@@H]2CCN3CC=C(COC(=O)[C@]1(C)O)[C@H]23` [Seneciophylline] was 0.668; that for `CC(C)N(CCC(C(N)=O)(c1ccccc1)c1ccccn1)C(C)C` (centres undefined) [Disopyramide] was 0.233. The same measure, in the same setting: the value for `CC1(C)[C@@H](O)C[C@H]2[C@](C)(O)[C@@H]3CC[C@@H]4[C@@H](O)[C@@]3(C[C@@H](O)[C@@]21O)C[C@@]4(C)O` [Grayanotoxin III] was 0.669. On the same count and under the same terms, under `CC(C)C[C@H](CN)CC(=O)O` [Pregabalin] stands 0.726.

Regarding `CC(C)C[C@H]1C(=O)N2CCC[C@H]2[C@]2(O)O[C@](NC(=O)[C@@H]3C=C4c5cccc6[nH]c(Br)c(c56)C[C@H]4N(C)C3)(C(C)C)C(=O)N12` [Bromocriptine Mesylate], the “nuclear count per well” value was -0.754.

Consider `O=C(Nc1ccccc1)N(Cc1ccc(Cl)cc1)C1CCCC1` [Pencycuron], for which the “nuclear count per well” value is 1.54. On the same count and under the same terms, under `NC1CCc2cc(O)c(O)cc2C1` (centres undefined) stands 0.0305. On the same count and under the same terms, under `CN1[C@@H]2CC[C@H]1C[C@@H](OC(=O)C(CO)c1ccccc1)C2` (some centres undefined) [Atropine Sulfate Monohydrate] stands 0.868; under `O=C(NCCc1ncc(C(F)(F)F)cc1Cl)c1ccccc1C(F)(F)F` [Fluopyram], -0.448; under `C[C@H](CCC(=O)O)C[C@H](C)C[C@H](C)C(=O)/C=C(\O)[C@H](C)C[C@H](C)C/C=C/[C@@H](C)[C@@H](O)[C@@H](C)[C@@H](O)C[C@@H]1CC[C@@](C)([C@H]2CC[C@@](C)([C@@H](C)O)O2)O1` [Ionomycin, Free Acid, Streptomyces conglobatus], -5.65.

The test system of the next assay is HeLa. The assay can be described thus: MALAT1 nuclear FISH intensity, robust Z-score vs DMSO; higher = more nuclear MALAT1 lncRNA, active = -3 or less. The settings on record: 10 µM; 6 h.
For `COc1cc([C@@H]2c3cc4c(cc3[C@H](O)[C@H]3COC(=O)[C@H]23)OCO4)cc(OC)c1OC` [Podofilox], the “MALAT1 nuclear FISH intensity” value was -0.322 (inactive).

`CC(=O)N[C@H]1[C@@H](O[C@@H]2O[C@H](CC(O)[C@H]3O[C@@H](n4ccc(=O)[nH]c4=O)[C@H](O)[C@@H]3O)[C@H](O)[C@H](O)[C@H]2NC(=O)/C=C/CC(C)C)O[C@H](CO)[C@@H](N)[C@@H]1O` (some centres undefined) [Tunicamycin]: the “MALAT1 nuclear FISH intensity” value is 0.708 (inactive).

Take `CNc1ccc2oc(CC3OC4(CCC3C)OC(C(C)C(=O)c3ccc[nH]3)C(C)CC4C)nc2c1C(=O)O` (centres undefined): the “MALAT1 nuclear FISH intensity” value is 0.367 (inactive). In the case of `CCCCCc1cc(O)c2c(c1)OC(C)(C)C1CCC(C(=O)O)=CC21` (centres undefined) [Tetrahydrocannabinol-7-oic acid], the “MALAT1 nuclear FISH intensity” value was -0.0492 (inactive). The same measure, in the same setting: under `CN1C(=O)CC(=O)N(c2ccccc2)c2cc(Cl)ccc21` [Clobazam] stands -0.175 (inactive); under `C[C@H]1C(=O)O[C@@H]2CCN3CC=C(COC(=O)[C@](C)(O)[C@]1(C)O)[C@H]23` [Monocrotaline], -0.947 (inactive); under `C[C@@H](CN1CCC(n2c(=O)[nH]c3cc(Br)ccc32)CC1)NC(=O)[C@@H]1C[C@H]1c1ccccc1`, -0.293 (inactive). Still for that read-out and setting: the value for `C[C@H](CCC(=O)O)C[C@H](C)C[C@H](C)C(=O)/C=C(\O)[C@H](C)C[C@H](C)C/C=C/[C@@H](C)[C@@H](O)[C@@H](C)[C@@H](O)C[C@@H]1CC[C@@](C)([C@H]2CC[C@@](C)([C@@H](C)O)O2)O1` [Ionomycin] was 0.165 (inactive). Still for that read-out and setting: the value for `COc1cccc2c1cc([N+](=O)[O-])c1c(C(=O)O)cc3c(c12)OCO3` [Aristolochic acid] was -1.95 (inactive). Regarding `O=P1(NCCCl)OCCCN1CCCl` (centres undefined) [Ifosfamide], the “MALAT1 nuclear FISH intensity” value is -1.16 (inactive). Still for that read-out and setting: the value for `CC[C@@H]1/C=C/C=C/C[C@H](C)[C@H](O)[C@](C)(O)C(=O)[C@H](C)[C@@H](O)[C@H](C)C(=O)[C@H](C)[C@@H](O)[C@H](C)/C=C/C(=O)O[C@H]2[C@@H](C)[C@@H](CC1)O[C@@]1(CC[C@@H](C)[C@@H](C[C@H](C)O)O1)[C@@H]2C` [Oligomycin A] was -1.38 (inactive); that for `Nc1ccncc1` [Dalfampridine (4-Aminopyridine)] was -1.07 (inactive). With `CC(C)n1cc2c3c(cccc31)C1C[C@@H](C(=O)N[C@H]3CCC[C@H]3O)CN(C)[C@@H]1C2` (some centres undefined), the “MALAT1 nuclear FISH intensity” value is -0.281 (inactive). The same measure, in the same setting: the value for `Cc1cc2c(C(C)C)c(O)c(O)c(C=O)c2c(O)c1-c1c(C)cc2c(C(C)C)c(O)c(O)c(C=O)c2c1O` [Gossypol from cotton seeds] was 2.4 (inactive); that for `CCCCC/C=C\CC1OC1CCCCCCCC(=O)O` (centres undefined) [Leukotoxin A (9,10-EODE)] was -0.766 (inactive); that for `C[C@H](N)C(=O)N[C@@H](C)C(=O)N[C@@H](Cc1ccccc1)C(=O)CCl` was 0.276 (inactive). For the compound `O[C@H]1[C@H]2[C@H](O)CCCN2C[C@H]1O` [swainsonine], the “MALAT1 nuclear FISH intensity” value is -1.77 (inactive). Same read-out and setting: the value for `N#CC(C#N)=Cc1ccc(O)cc1` [Tyrphostin-8] was -0.39 (inactive); that for `CCCCCCCCCCCCCCCCOCC(COP(=O)([O-])OCC[N+](C)(C)C)OC(C)=O` (stereo not drawn) [Enantio-PAF C16] was 1.44 (inactive).

As for `N#Cc1nn(-c2c(Cl)cc(C(F)(F)F)cc2Cl)c(N)c1[S+]([O-])C(F)(F)F` (centres undefined) [Fipronil], the “MALAT1 nuclear FISH intensity” value is 0.909 (inactive). Same read-out and setting: under `CNc1ccc2oc(C[C@H]3O[C@@]4(CC[C@H]3C)O[C@H]([C@H](C)C(=O)c3ccc[nH]3)[C@H](C)C[C@H]4C)nc2c1C(=O)O` stands 0.491 (inactive) and 1.32 (inactive). The same measure, in the same setting: under `CC1=C[C@H]2O[C@@H]3[C@H](O)C[C@](C)([C@@]2(CO)[C@H](O)C1=O)[C@]31CO1` [Deoxynivalenol] stands 5.65 (inactive); under `CC(C)NCC(O)c1ccc(N)c(C#N)c1` (centres undefined) [Cimaterol], -0.435 (inactive); under `COC1=CC(=O)O[C@@H](/C=C/c2ccccc2)C1`, -1.01 (inactive).

Turning to `CCCCCC1OC1C/C=C\CCCCCCCC(=O)O` (centres undefined) [Leukotoxin B (12,13-EODE)], the “MALAT1 nuclear FISH intensity” value is 0.812 (inactive). The same measure, in the same setting: the value for `CN(C)C(=O)Oc1cc(OC(=O)N(C)C)cc(C(O)CNC(C)(C)C)c1` (centres undefined) [Bambuterol hydrochloride] was 0.417 (inactive).

For the compound `COc1ccc(C(CN(C)C)C2(O)CCCCC2)cc1` (racemic) [D,L-Venlafaxine HCl], the “MALAT1 nuclear FISH intensity” value was 0.16 (inactive). On to `Oc1ccccc1-c1ccccc1` [2-Phenylphenol], for which the “MALAT1 nuclear FISH intensity” value is -0.151 (inactive). Same read-out and setting: the value for `COc1cc2c(c3oc(=O)c4c(c13)CCC4=O)[C@@H]1C=CO[C@@H]1O2` [Aflatoxin B1] was 0.773 (inactive); that for `C=C1C/C(=C/C)C(=O)O[C@@H]2CCN3CC=C(COC(=O)[C@]1(C)O)[C@H]23` [Seneciophylline] was -0.29 (inactive). As to `CC(C)N(CCC(C(N)=O)(c1ccccc1)c1ccccn1)C(C)C` (centres undefined) [Disopyramide], the “MALAT1 nuclear FISH intensity” value is -1.18 (inactive).

Regarding `CC1(C)[C@@H](O)C[C@H]2[C@](C)(O)[C@@H]3CC[C@@H]4[C@@H](O)[C@@]3(C[C@@H](O)[C@@]21O)C[C@@]4(C)O` [Grayanotoxin III], the “MALAT1 nuclear FISH intensity” value is 0.292 (inactive). The same measure, in the same setting: the value for `CC(C)C[C@H](CN)CC(=O)O` [Pregabalin] was 0.496 (inactive). On the same count and under the same terms, the value for `CC(C)C[C@H]1C(=O)N2CCC[C@H]2[C@]2(O)O[C@](NC(=O)[C@@H]3C=C4c5cccc6[nH]c(Br)c(c56)C[C@H]4N(C)C3)(C(C)C)C(=O)N12` [Bromocriptine Mesylate] was 0.805 (inactive).
